The source of these data is article PMC7862700, “An all-to-all approach to the identification of sequence-specific readers for epigenetic DNA modifications on cytosine”.

Common to all, as to assay: DAPPL (digital affinity profiling via proximity ligation, sequencing); 10 mM Tris-HCl pH 7.5, 50 mM NaCl, 1 mM DTT, 4% glycerol, room temperature, 30 min; GST-TFs on glutathione beads, 16-mer random dsDNA library, 0.1% formaldehyde crosslink after washing; high values mean tight binding
Test [1] has as its target T1, FLI1 (Homo sapiens, UniProt Q01543 1-452).
T1 sequence: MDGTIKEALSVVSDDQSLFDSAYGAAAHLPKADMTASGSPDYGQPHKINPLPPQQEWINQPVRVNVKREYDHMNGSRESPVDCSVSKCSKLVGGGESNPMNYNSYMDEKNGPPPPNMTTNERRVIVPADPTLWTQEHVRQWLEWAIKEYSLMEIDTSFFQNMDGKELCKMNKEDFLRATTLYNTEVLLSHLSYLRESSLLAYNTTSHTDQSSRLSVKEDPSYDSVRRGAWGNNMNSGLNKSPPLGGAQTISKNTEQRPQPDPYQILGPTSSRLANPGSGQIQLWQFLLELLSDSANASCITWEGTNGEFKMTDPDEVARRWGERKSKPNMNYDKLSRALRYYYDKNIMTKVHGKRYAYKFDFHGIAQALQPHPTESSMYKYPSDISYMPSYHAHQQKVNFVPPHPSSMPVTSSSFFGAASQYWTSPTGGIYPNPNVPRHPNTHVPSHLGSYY
The following applies: protein: recombinant; tags: N-terminal GST; dsDNA, one strand shown. An outline of the steps:
(§1)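 After expression in yeast as GST fusions, human transcription factors were bound to glutathione beads, DNA-barcoded and mixed with a tag-only sample. The pools were incubated with 200 nmole of a 16-mer random double-stranded DNA library in Tris/NaCl/DTT/glycerol buffer (30 min, room temperature), washed and crosslinked with 0.1% formaldehyde. Proximity ligation with BsaI/T4 ligase ran for 1 h at 37 °C, before PCR amplification and sequencing on an Illumina NextSeq500. Binding signal is a hexamer's read frequency for a factor divided by its frequency for the tag-only sample.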

The target of test [2] is T2, ELK1 (Homo sapiens, UniProt P19419 1-428).
T2 sequence: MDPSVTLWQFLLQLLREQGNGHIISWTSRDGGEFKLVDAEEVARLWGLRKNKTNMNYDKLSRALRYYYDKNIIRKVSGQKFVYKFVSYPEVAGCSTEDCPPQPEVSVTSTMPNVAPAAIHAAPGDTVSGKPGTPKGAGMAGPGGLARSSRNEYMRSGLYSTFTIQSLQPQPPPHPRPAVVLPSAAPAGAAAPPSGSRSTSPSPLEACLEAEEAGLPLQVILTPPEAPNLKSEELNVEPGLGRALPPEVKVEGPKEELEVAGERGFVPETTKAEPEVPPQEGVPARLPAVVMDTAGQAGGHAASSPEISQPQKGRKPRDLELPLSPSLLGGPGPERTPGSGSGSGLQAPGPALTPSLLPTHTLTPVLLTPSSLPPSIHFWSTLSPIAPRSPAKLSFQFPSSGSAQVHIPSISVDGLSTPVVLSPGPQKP
Conditions: protein: recombinant; tags: N-terminal GST; dsDNA, one strand shown. An outline of the steps: as §1

Test [3] has as its target T3, GABPA (Homo sapiens, UniProt Q06546 1-454).
T3 sequence: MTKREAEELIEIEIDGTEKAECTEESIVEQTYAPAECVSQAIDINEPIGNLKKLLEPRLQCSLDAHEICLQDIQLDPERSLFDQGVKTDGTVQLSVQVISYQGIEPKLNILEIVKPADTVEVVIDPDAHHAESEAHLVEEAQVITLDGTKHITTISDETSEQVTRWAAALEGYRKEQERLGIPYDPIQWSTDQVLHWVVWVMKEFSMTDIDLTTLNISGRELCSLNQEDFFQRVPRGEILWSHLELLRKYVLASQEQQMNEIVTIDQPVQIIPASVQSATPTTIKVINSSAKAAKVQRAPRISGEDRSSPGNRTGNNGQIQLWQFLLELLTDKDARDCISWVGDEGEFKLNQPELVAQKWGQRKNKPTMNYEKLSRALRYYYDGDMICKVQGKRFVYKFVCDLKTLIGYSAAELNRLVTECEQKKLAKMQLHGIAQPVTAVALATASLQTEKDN
The following applies: protein: recombinant; tags: N-terminal GST; dsDNA, one strand shown. The method in brief: as §1

Test [4] concerns the target T4, ERG (Homo sapiens, UniProt P11308 1-479).
T4 sequence: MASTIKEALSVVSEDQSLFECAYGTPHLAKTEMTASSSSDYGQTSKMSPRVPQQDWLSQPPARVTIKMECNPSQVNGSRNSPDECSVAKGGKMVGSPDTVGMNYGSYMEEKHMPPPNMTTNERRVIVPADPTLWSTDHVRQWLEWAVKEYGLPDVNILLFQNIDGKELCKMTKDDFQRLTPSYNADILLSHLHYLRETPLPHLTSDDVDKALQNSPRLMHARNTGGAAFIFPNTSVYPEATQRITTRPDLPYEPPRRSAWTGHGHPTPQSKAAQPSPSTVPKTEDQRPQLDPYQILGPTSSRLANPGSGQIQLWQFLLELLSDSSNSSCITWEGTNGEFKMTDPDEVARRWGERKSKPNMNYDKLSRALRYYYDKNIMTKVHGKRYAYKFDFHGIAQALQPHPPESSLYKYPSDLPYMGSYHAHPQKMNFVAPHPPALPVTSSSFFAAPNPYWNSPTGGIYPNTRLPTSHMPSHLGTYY
The following applies: protein: recombinant; tags: N-terminal GST; dsDNA, one strand shown. An outline of the steps:
as §1

For test [5], the target named is ELF1 (Homo sapiens, UniProt P32519 1-619). The following applies: protein: recombinant; tags: N-terminal GST; dsDNA, one strand shown. The method in brief:
as §1

Test [6] has as its target T5, EHF (Homo sapiens, UniProt Q9NZC4 1-300).
T5 sequence: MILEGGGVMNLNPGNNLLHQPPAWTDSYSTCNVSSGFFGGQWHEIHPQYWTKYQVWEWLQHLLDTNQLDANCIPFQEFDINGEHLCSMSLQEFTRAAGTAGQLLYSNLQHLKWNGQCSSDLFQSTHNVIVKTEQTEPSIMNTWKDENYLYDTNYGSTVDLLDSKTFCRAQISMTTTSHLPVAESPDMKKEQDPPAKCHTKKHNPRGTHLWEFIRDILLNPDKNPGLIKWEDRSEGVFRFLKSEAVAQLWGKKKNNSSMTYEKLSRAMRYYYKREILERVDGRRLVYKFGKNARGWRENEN
The following applies: protein: recombinant; tags: N-terminal GST; dsDNA, one strand shown. The method in brief:
as §1

Test [7] has as its target SPI1 (Homo sapiens, UniProt P17947 1-270). The following applies: protein: recombinant; tags: N-terminal GST; dsDNA, one strand shown. The method in brief: as §1
In test [8] the target is SPIB (Homo sapiens, UniProt Q01892 1-262). The following applies: protein: recombinant; tags: N-terminal GST; dsDNA, one strand shown. An outline of the steps:
as §1

The target in test [9] is T6, ELK3 (Homo sapiens, UniProt P41970 1-407).
T6 sequence: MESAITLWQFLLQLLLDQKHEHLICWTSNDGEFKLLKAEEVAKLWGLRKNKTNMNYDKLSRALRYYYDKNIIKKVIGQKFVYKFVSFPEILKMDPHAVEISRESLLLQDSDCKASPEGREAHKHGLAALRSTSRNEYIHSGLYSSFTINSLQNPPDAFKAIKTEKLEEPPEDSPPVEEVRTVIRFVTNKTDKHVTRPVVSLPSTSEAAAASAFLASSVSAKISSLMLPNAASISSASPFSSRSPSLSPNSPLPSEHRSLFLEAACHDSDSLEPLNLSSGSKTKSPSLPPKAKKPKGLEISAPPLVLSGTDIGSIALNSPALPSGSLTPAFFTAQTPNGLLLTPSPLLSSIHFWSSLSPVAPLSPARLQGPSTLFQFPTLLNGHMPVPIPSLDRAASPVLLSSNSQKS
Conditions: protein: recombinant; tags: N-terminal GST; dsDNA, one strand shown. The method in brief: as §1

Test [10] deals with T7, FEV (Homo sapiens, UniProt Q99581 1-238).
T7 sequence: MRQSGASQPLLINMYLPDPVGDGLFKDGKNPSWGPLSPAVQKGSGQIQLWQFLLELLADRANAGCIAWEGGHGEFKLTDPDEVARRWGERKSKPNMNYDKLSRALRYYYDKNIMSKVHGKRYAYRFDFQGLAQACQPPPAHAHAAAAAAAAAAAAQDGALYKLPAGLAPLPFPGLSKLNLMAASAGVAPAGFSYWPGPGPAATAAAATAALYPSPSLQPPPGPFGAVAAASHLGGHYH
The following applies: protein: recombinant; tags: N-terminal GST; dsDNA, one strand shown. An outline of the steps:
as §1

Test [11] has as its target ETV5 (Homo sapiens, UniProt P41161 1-510). The following applies: protein: recombinant; tags: N-terminal GST; dsDNA, one strand shown. The method in brief:
as §1

The target in test [12] is HSF1 (Homo sapiens, UniProt Q00613 1-529). The following applies: protein: recombinant; tags: N-terminal GST; chain copies: 3; dsDNA, one strand shown. An outline of the steps: as §1
Test [13] deals with T8, SPIC (Homo sapiens, UniProt Q8N5J4 1-248).
T8 sequence: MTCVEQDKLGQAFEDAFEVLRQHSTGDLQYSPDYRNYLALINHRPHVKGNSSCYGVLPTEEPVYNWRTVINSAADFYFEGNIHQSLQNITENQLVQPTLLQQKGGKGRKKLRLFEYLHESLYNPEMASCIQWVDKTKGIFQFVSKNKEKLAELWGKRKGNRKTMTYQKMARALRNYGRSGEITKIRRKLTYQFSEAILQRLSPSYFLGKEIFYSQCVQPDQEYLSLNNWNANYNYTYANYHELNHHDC
The following applies: protein: recombinant; tags: N-terminal GST; dsDNA, one strand shown. An outline of the steps: as §1

Test [14] addresses ELF4 (Homo sapiens, UniProt Q99607 1-663). The following applies: protein: recombinant; tags: N-terminal GST; dsDNA, one strand shown. The method in brief: as §1
The target of test [15] is T9, ELK4 (Homo sapiens, UniProt P28324-2 1-405).
T9 sequence: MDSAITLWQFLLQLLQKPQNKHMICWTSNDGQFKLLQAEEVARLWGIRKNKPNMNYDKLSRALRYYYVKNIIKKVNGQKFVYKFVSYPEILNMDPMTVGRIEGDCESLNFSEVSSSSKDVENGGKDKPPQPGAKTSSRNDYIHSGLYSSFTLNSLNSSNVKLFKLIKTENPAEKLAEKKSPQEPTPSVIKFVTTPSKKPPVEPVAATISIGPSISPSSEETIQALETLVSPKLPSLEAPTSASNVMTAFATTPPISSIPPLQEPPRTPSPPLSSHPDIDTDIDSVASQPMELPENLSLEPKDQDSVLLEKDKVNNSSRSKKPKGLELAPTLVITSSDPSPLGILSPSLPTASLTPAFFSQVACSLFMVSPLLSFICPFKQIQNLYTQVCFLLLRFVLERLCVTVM
Conditions: protein: recombinant; tags: N-terminal GST; dsDNA, one strand shown. The method in brief:
as §1

Test [16] addresses T10, ETV2 (Homo sapiens, UniProt O00321 1-342).
T10 sequence: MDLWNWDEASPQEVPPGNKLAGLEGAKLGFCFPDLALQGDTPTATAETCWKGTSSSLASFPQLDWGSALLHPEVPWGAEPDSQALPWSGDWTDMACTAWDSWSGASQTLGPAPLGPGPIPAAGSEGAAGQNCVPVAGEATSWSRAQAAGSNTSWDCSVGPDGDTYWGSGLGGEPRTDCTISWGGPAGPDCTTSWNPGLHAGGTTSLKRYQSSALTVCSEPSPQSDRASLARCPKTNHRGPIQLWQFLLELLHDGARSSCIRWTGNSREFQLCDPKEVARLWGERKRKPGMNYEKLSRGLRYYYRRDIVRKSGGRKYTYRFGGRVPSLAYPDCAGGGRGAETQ
The following applies: protein: recombinant; tags: N-terminal GST; dsDNA, one strand shown. An outline of the steps:
as §1

The target in test [17] is T11, ELF3 (Homo sapiens, UniProt P78545 1-371).
T11 sequence: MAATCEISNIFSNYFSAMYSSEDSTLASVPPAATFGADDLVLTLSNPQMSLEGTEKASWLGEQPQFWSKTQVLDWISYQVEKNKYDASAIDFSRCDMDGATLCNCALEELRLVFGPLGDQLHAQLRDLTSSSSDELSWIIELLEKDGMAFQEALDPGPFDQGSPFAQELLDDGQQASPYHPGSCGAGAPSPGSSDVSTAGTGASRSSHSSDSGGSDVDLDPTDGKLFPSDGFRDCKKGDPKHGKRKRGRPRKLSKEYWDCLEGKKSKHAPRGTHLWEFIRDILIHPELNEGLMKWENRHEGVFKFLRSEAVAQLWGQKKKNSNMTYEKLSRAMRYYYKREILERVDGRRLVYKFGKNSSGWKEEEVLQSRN
The following applies: protein: recombinant; tags: N-terminal GST; dsDNA, one strand shown. The method in brief:
as §1

Test [18] addresses ETV1 (Homo sapiens, UniProt P50549 1-477). Conditions: protein: recombinant; tags: N-terminal GST; dsDNA, one strand shown. An outline of the steps: as §1

Chain of ELF1 (P32519 whole entry): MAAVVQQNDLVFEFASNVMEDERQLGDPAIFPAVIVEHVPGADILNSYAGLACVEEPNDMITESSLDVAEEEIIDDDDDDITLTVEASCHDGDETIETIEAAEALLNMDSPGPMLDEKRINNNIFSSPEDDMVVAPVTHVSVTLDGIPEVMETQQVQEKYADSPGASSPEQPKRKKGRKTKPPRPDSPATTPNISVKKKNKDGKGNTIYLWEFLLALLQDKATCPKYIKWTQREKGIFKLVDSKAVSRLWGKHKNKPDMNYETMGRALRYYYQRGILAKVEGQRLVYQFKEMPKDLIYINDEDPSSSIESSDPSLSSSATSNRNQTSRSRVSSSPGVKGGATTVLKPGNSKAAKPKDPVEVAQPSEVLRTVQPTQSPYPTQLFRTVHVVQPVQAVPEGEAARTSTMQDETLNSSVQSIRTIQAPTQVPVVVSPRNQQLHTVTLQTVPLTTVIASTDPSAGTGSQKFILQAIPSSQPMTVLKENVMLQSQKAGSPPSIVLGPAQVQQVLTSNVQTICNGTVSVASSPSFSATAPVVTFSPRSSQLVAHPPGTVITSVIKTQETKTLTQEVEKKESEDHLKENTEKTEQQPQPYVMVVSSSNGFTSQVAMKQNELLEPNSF
Chain of HSF1 (Q00613 whole entry): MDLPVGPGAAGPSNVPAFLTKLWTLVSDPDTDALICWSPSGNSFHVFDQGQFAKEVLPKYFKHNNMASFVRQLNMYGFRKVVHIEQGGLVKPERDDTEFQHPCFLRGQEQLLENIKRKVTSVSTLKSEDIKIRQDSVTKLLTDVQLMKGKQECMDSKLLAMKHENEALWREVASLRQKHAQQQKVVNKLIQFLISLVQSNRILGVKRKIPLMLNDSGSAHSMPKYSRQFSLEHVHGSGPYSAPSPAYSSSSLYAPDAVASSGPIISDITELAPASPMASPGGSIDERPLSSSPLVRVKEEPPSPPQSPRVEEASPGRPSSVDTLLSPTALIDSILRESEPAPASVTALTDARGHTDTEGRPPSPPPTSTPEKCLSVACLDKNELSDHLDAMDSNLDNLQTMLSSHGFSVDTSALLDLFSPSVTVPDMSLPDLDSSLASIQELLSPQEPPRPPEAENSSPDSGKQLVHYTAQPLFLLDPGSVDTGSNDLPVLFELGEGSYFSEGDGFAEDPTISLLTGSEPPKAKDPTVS
Chain of ETV1 (P50549 whole entry): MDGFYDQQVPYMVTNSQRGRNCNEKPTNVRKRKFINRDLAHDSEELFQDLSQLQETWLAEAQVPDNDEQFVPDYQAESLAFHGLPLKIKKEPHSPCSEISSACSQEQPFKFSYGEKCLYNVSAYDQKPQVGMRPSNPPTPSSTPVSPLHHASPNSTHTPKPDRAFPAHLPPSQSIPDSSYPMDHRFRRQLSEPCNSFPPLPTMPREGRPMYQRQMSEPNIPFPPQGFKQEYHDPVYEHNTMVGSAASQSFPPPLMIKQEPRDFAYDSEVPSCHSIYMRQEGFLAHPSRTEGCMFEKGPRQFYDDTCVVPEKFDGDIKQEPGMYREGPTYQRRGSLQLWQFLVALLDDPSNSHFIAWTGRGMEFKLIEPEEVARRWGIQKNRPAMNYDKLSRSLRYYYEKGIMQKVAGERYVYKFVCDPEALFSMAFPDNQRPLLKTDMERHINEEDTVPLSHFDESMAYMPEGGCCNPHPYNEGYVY
Chain of ETV5 (P41161 whole entry): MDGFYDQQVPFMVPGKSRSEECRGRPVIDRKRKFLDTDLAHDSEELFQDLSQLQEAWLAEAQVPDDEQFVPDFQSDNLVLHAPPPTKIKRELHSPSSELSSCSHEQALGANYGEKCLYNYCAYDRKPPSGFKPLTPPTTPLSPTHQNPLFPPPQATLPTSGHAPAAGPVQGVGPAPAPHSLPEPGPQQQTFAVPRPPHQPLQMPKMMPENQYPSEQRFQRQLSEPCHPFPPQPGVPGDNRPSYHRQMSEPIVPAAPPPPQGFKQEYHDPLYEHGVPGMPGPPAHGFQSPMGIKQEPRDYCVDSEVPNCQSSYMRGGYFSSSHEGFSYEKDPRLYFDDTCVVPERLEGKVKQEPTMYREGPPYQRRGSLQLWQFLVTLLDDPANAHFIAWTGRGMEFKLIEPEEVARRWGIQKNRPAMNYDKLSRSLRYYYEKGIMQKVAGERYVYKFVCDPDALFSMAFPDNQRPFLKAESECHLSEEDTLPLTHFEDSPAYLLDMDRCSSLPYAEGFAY
Chain of SPIB (Q01892 whole entry): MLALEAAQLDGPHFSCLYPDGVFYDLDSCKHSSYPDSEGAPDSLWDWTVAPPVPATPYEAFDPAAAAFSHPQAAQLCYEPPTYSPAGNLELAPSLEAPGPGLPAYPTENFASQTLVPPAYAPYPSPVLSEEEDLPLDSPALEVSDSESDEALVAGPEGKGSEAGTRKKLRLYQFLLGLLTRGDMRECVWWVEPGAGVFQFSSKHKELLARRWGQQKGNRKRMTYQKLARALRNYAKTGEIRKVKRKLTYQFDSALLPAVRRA
Chain of ELF4 (Q99607 whole entry): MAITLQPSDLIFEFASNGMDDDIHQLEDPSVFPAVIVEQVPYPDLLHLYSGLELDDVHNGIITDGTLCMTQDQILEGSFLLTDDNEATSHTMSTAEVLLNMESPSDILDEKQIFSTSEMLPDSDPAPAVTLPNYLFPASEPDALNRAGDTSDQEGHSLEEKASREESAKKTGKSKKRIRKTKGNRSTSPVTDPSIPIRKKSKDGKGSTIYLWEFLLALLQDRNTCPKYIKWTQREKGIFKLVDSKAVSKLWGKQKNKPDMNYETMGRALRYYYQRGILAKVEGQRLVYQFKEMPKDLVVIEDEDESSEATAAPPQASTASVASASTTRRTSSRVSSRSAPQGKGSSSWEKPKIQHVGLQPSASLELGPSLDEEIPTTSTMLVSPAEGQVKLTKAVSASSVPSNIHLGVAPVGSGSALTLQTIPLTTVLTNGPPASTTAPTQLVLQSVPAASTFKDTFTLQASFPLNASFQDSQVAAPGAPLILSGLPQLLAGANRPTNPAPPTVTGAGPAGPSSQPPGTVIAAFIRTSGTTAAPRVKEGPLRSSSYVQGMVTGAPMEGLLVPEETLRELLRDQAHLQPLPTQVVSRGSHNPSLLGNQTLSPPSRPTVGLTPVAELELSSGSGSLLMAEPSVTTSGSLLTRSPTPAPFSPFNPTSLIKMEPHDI

In the case of CCACAA, the binding signal in [1] is 1.2 fold enrichment (6-mer frequency, TF over GST control); in [2], 1.14 fold enrichment (6-mer frequency, TF over GST control); in test [3], 1.25 fold enrichment (6-mer frequency, TF over GST control); in test [4], 1.09 fold enrichment (6-mer frequency, TF over GST control); in test [5] it was 1.21 fold enrichment (6-mer frequency, TF over GST control); in test [6], 1.08 fold enrichment (6-mer frequency, TF over GST control). Moreover, the binding signal in [7] is 1.22 fold enrichment (6-mer frequency, TF over GST control); in test [8] it was 1.07 fold enrichment (6-mer frequency, TF over GST control); in test [9], 1.34 fold enrichment (6-mer frequency, TF over GST control); in test [10], 1.15 fold enrichment (6-mer frequency, TF over GST control); in test [11], 1.19 fold enrichment (6-mer frequency, TF over GST control); in test [12], 1.1 fold enrichment (6-mer frequency, TF over GST control). In addition, the binding signal is 1.09 fold enrichment (6-mer frequency, TF over GST control) in test [13]; 1.17 fold enrichment (6-mer frequency, TF over GST control) in test [14]; 1.07 fold enrichment (6-mer frequency, TF over GST control) in test [15]; 1.14 fold enrichment (6-mer frequency, TF over GST control) in [16]; 1.39 fold enrichment (6-mer frequency, TF over GST control) in [17]; 1.19 fold enrichment (6-mer frequency, TF over GST control) in test [18].
